The text below walks through data of PubChem BioAssay (Tox21).

Calls of active or inactive are those of the source. Calls come from the whole dose curve.
% is set by controls: 0 for no effect and ±100 for the full control effect.

The test is described as follows: qHTS assay to identify small molecule agonists of the sonic hedgehog signaling (Shh) pathway (AID 1259368).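 Note: NIH/3T3-derived 3T3Gli1-Luc cells carrying a stable Gli1-driven firefly luciferase reporter; nearly all actives have a fitted effect of over 15% in size.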 To be noted: NIH/3T3 Gli1-Luc reporter, luciferase, 24 h, stronger effect = higher value; series mostly up to 92.4 µM. The text has this: National Center for Advancing Translational Sciences [NCATS]
NIH Chemical Genomics Center [NCGC]
U.S. Environmental Protection Agency [EPA]
National Institutes of Environmental Health Sciences [NIEHS]
National Toxicology Program [NTP]
The sonic hedgehog (Shh) pathway is essential for normal embryonic development. Dysregulation of the Shh pathway can cause severe developmental defects in organs. Therefore chemicals that interfere with the pathway are potential developmental toxicants. A cell line designated 3T3Gli1-Luc (DMB/OARSA/CFSAN/FDA, Laurel, MD), a NIH/3T3 derived clone containing stably integrated Gli1-Luc reporter is used to detect chemical interference of the Shh pathway, by changes in the expression of the firefly Luc gene under the control of the Gli1 transcriptional response element. This cell line was used to screen Tox21 libraries for identifying and prioritizing the potential developmental toxicants that interfere Shh pathway.
3T3 Gli1-Luc cells were dispensed at 2,000 per well in 5uL of culture medium into white solid bottom 1536-well plates (Greiner Bio-One, Monroe, NC) using a Multidrop Combi (Thermo Scientific, Waltham, MA) dispenser. The assay plates were incubated at 37 C and 5% CO2 for 4hr, and then 23nL of compounds dissolved in DMSO and positive control were transferred using a Pintool station (Wako, San Diego, CA). The assay plates were incubated at 37C and 5% CO2 for 24hr. For luciferase read, 4uL of Amplite Luciferase reporter gene assay reagent (AAT Bioquest, Inc. Sunnyvale, CA) was added to each well of the assay plates using Flying Reagent Dispenser (FRD, Aurora Discovery, San Diego, CA) and incubated at room temperature for 30min. The luminescence signal was measured using a ViewLux plate reader (Perkin Elmer, Shelton, CT).
In the case of `Cc1c(N)c(=O)n(-c2ccccc2)n1C`, the compound was classed as inactive.

For the compound `CCOC(=O)COC(=O)c1ccccc1C(=O)OCC`, the compound was classed as inactive.

Take `CCOC(=O)CCC(=O)OCC`: the result was inactive.

As for `C1CCC2=NCCCN2CC1`, the compound was classed as inactive.

With `COCCOC[C@H](CC1(C(=O)NC2CCC(C(=O)O)CC2)CCCC1)C(=O)Oc1ccc2c(c1)CCC2` (stereo not given in full), the compound was classed as inactive.

In the case of `CC1=CCC(O)(C(C)C)CC1` (stereo not given), the compound was classed as inactive.

Take `CC(C)(CCC(=O)O)C(=O)O`: the call was inactive.

As for `O=C1c2ccccc2C(=O)c2cc(O)ccc21`, the compound was called inactive.

In the case of `O=C1NC(=O)C2CC=CCC12` (stereo not given), the outcome was inactive.

Consider `CCCn1cc[n+](C)c1C`, for which the result was inactive.

For the compound `COc1cc(C)nc(-n2nc(C)cc2OC)n1`, the call was inactive.

Take `CCCCOC(=O)CCC(C)=O`: the call was inactive.

Regarding `NC(N)=NCCN1CCCCCCC1`, the activity change is -0.0353% [at 0.349 µM] (inactive).

Consider `NC(=O)NC1N=C([O][Al])NC1=O` (stereo not given), for which the compound was called inactive.

Take `CC(C)C1CCC(O)CC1` (stereo not given): the outcome was inactive.

For the compound `Nc1ccn([C@@H]2O[C@H](CO)[C@@H](O)[C@@H]2O)c(=O)n1`, the compound was classed as inactive.

In the case of `FB(F)F`, the call was inactive.

Consider `COc1cccc(OC)c1C(=O)N[C@@H]1C(=O)N2[C@@H]1SC(C)(C)[C@@H]2C(=O)O`, for which the result was inactive.

Turning to `CC(=O)c1cnccn1`, the outcome was inactive.

Regarding `CCOC(=O)OC(C)OC1=C(C(=O)Nc2ccccn2)N(C)S(=O)(=O)c2ccccc21` (stereo not given), the compound was called inactive.

As to `OCCc1ccccn1`, the compound was called inactive.

As for `CCC(=O)OCc1ccccc1`, the outcome was inactive.

Take `C1CCC2(CCCCO2)OC1`: the compound was called inactive.

`CCCCCCCCCCOc1cc2c(=O)c(C(=O)OCC)c[nH]c2cc1OCC`: the activity change is -0.042% [at 8.39 µM] (inactive).

Regarding `N[C@H](C(=O)O)[C@@H](O)c1ccc(O)c(O)c1`, the compound was classed as inactive.

Take `CN1CCN(c2cc3c(nn2)Oc2ccccc2N3C)CC1`: the activity change is 5.44% [at 18.9 µM] (inactive).

As to `O=S(=O)(O)c1cccc2ccccc12`, the compound was classed as inactive.

For the compound `CCCCCCCCCC[N+](C)(C)[O-]`, the result was inactive.

Take `CCCCCCCCCCCCSC`: the outcome was inactive.

For `CCOC(=O)C(=O)CCCCCCl`, the result was inactive.

On to `CC(N)C12CC3CC(CC(C3)C1)C2` (stereo not given), for which the outcome was inactive.

Consider `CO[Si](C)(OC)c1ccccc1`, for which the compound was called inactive.

As for `CCCCN(CCC(=O)OCC)C(C)=O`, the compound was classed as inactive.

Take `CC(C)C(=O)OC(=O)C(C)C`: the result was inactive.

For `COc1ccnc(CS(=O)c2nc3cc(OC(F)F)ccc3[nH]2)c1OC` (stereo not given), the compound was classed as inactive.

Take `Clc1cc(Cl)c(Cl)nc1Cl`: the call was inactive.

On to `COc1ccc2cc1Oc1cc3c(cc1OC)CC[N+](C)(C)[C@H]3Cc1ccc(cc1)Oc1c(OC)c(OC)cc3c1[C@@H](C2)[N+](C)(C)CC3`, for which the outcome was inactive.

For `CN1CC(=O)N/C1=N/C(=O)Nc1cccc(Cl)c1`, the call was inactive.

Consider `Nc1ccncc1N`, for which the call was inactive.

In the case of `CCCC[N+](C)(CCCC)CCCC`, the call was inactive.
